What was measured:
Test in all cases: relative growth (AUC of 72 h growth curve relative to DMSO control, dAUC) (ratio); higher = more growth (less inhibition), active = hit call of the paper
Conditions in all cases: 20 µM;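 active = growth AUC significantly below the DMSO wells by Dunnett test; inactive = the rest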
[1] = compound: C=CCOC(Cn1ccnc1)c1ccc(Cl)cc1Cl
Method in brief: (§1)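 Isolates from Icelandic stream sediments and Silwood Park soil, along with whole sediment communities, were grown in Luria–Bertani medium to carrying capacity and diluted 1:100 into 96-well plates with each chemical at 20 µM (1% DMSO). A600 was measured hourly for 72 h, and values were averaged over three biological replicates. Relative growth (dAUC) is the spline-integrated growth-curve area over the mean of the DMSO controls.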

[2] = compound: CC(=O)CC(c1ccccc1)c1c(O)c2ccccc2oc1=O
Method in brief: as §1

[3] = compound: CC1COc2ccccc2N1C(=O)C(Cl)Cl
Method in brief: as §1

[4] = compound: CCCCC(CC)CN1C(=O)[C@@H]2[C@H](C1=O)[C@@H]1C=C[C@H]2C1 (mixture of isomers)
Method in brief: as §1

[5] = compound: CCCCCCCCc1c(CC)nc2ncnn2c1N
Method in brief: as §1

[6] = compound: CCCCOCCOCCOCc1cc2c(cc1CCC)OCO2
Method in brief: as §1

[7] = compound: CCCOC(=O)NCCCN(C)C
Method in brief: as §1

[8] = compound: COC(=O)c1csc(C)c1S(=O)(=O)NC(=O)n1nc(OC)n(C)c1=O
Method in brief: as §1

[9] = compound: Cc1ccc(C(C)NC(=O)[C@@H](NC(=O)OC(C)C)C(C)C)cc1
Method in brief: as §1

[10] = compound: Cc1nn(C)c(Oc2ccccc2)c1/C=N/OCc1ccc(C(=O)OC(C)(C)C)cc1
Method in brief: as §1

[11] = compound: Cn1cc(C(=O)Nc2ccc(F)cc2-c2ccc(Cl)c(Cl)c2)c(C(F)F)n1
Method in brief: as §1

[12] = compound: Cn1cc(C(=O)Nc2ccccc2-c2cc(F)c(F)c(F)c2)c(C(F)F)n1
Method in brief: as §1

[13] = compound: O=C(NCc1ncc(C(F)(F)F)cc1Cl)c1c(Cl)cccc1Cl
Method in brief: as §1

[14] = compound: Oc1c(Cl)cc(Cl)c(Cl)c1Cc1c(O)c(Cl)cc(Cl)c1Cl
Method in brief: as §1

[15] = compound: S=C([S-])NCCNC(=S)[S-].S=C([S-])NCCNC(=S)[S-].[Mn+2].[Zn+2]
Method in brief: as §1

[16] = compound: c1ccc2[nH]c(-c3cscn3)nc2c1
Method in brief: as §1

Measured: relative growth

Neobacillus 1 (Neobacillus soli)
inactive: [1] 0.996 | [2] 0.98 | [3] 0.978 | [4] 0.974 | [5] 0.944 | [6] 1.04 | [7] 1.01 | [8] 1.07 | [9] 0.946 | [10] 0.942 | [11] 0.848 | [12] 1.02 | [13] 1 | [15] 1.06 | [16] 0.976
active: [14] 0.507

Microbacterium 1 (Microbacterium arborescens)
active: [14] 0.0384
inactive: [1] 0.965 | [2] 1.05 | [3] 0.934 | [4] 0.918 | [5] 0.98 | [6] 0.988 | [7] 1.02 | [8] 1.03 | [9] 0.968 | [10] 1.03 | [11] 1.04 | [12] 1.01 | [13] 1.05 | [15] 0.986 | [16] 0.983

Pseudomonas 4 (Pseudomonas peli)
active: [14] 0.00176
inactive: [1] 0.952 | [2] 0.978 | [3] 0.938 | [4] 0.959 | [5] 0.99 | [6] 0.961 | [7] 0.995 | [8] 1.03 | [9] 0.968 | [10] 1.01 | [11] 0.979 | [12] 0.992 | [13] 0.981 | [15] 0.927 | [16] 0.928

Prolinoborus 1 (Prolinoborus fasciculus)
inactive: [2] 0.986 | [3] 0.921 | [4] 0.937 | [5] 0.883 | [6] 0.915 | [7] 1.04 | [8] 1.02 | [9] 1.02 | [10] 0.945 | [11] 0.947 | [12] 1.01 | [13] 0.999 | [15] 0.861 | [16] 0.964
active: [1] 0.664 | [14] 0.0191

Aeromonas 3 (Aeromonas popoffii)
active: [14] 0.00174
inactive: [1] 0.933 | [2] 0.992 | [3] 0.988 | [4] 0.988 | [5] 1 | [6] 1.04 | [7] 1.02 | [8] 1.03 | [9] 1.03 | [10] 1.01 | [11] 0.999 | [12] 1.04 | [13] 1.04 | [15] 1.11 | [16] 1.04

Aeromonas 1 (Aeromonas sp. AE235)
active: [14] 0.000683
inactive: [1] 0.944 | [2] 0.96 | [3] 0.999 | [4] 0.966 | [5] 0.969 | [6] 0.979 | [7] 0.944 | [8] 1.04 | [9] 0.959 | [10] 1.02 | [11] 0.985 | [12] 1.03 | [13] 0.991 | [15] 0.955 | [16] 0.952

Community 8
inactive: [1] 0.913 | [2] 1.03 | [3] 1.03 | [4] 0.989 | [5] 1.07 | [6] 0.957 | [7] 1.03 | [8] 1.01 | [9] 0.972 | [10] 1.01 | [11] 0.943 | [12] 1.04 | [13] 1.02 | [14] 0.806 | [15] 1.13 | [16] 0.998

Arthrobacter 2 (Arthrobacter humicola)
active: [1] 0.195 | [6] 0.384 | [14] 0.00995
inactive: [2] 0.972 | [3] 0.871 | [4] 0.869 | [5] 0.929 | [7] 1.07 | [8] 1 | [9] 0.87 | [10] 0.771 | [11] 0.627 | [12] 0.983 | [13] 0.96 | [15] 0.932 | [16] 1.19

Pseudomonas 3 (Pseudomonas mandelii)
active: [14] 0.00168
inactive: [1] 1.01 | [2] 1.06 | [3] 1.07 | [4] 1.05 | [5] 0.984 | [6] 1.04 | [7] 1.04 | [8] 1.04 | [9] 1.08 | [10] 1.09 | [11] 1.03 | [12] 1 | [13] 0.984 | [15] 0.907 | [16] 0.96

Argrobacterium 1 (Agrobacterium sp.)
active: [14] 0.705
inactive: [1] 1.11 | [2] 0.978 | [3] 1.03 | [4] 1.13 | [5] 1.04 | [6] 0.946 | [7] 0.985 | [8] 1.01 | [9] 1.01 | [10] 1.17 | [11] 0.953 | [12] 0.918 | [13] 1.02 | [15] 1.14 | [16] 0.852

Arthrobacter 1 (Arthrobacter humicola)
inactive: [2] 1.01 | [3] 0.901 | [4] 0.835 | [5] 0.931 | [6] 1.01 | [7] 1.04 | [8] 1.12 | [9] 0.932 | [10] 1.26 | [11] 0.846 | [12] 0.99 | [13] 0.993 | [15] 0.994 | [16] 0.932
active: [1] 0.626 | [14] 0.00912

Arthrobacter 3 (Arthrobacter sp.)
active: [1] 0.33 | [14] 0.0157
inactive: [2] 0.933 | [3] 1.01 | [4] 1.02 | [5] 0.981 | [6] 1.02 | [7] 1.02 | [8] 1.04 | [9] 0.922 | [10] 1 | [11] 0.725 | [12] 0.968 | [13] 0.978 | [15] 0.821 | [16] 0.921

Rhizobium 1 (Rhizobium herbae)
active: [11] 0.332 | [12] 0.185 | [14] 0.0348
inactive: [1] 0.836 | [2] 0.893 | [3] 1.03 | [4] 0.888 | [5] 0.952 | [6] 1.04 | [7] 1.06 | [8] 0.92 | [9] 1.02 | [10] 1.02 | [13] 0.977 | [15] 1.09 | [16] 1.14

Paenibacillus 1 (Paenibacillus castaneae)
active: [1] 0.0487 | [14] 0.0147
inactive: [2] 0.878 | [3] 0.947 | [4] 0.923 | [5] 0.906 | [6] 1 | [7] 1.08 | [8] 1.03 | [9] 0.947 | [10] 0.866 | [11] 0.835 | [12] 1.01 | [13] 1.04 | [15] 0.978 | [16] 0.987

Serratia 1 (Serratia sp. 2015-2462-01)
active: [14] 0.00199
inactive: [1] 0.919 | [2] 0.952 | [3] 0.946 | [4] 0.932 | [5] 0.971 | [6] 0.954 | [7] 0.979 | [8] 0.99 | [9] 0.955 | [10] 0.973 | [11] 0.949 | [12] 1.02 | [13] 0.994 | [15] 1.06 | [16] 0.982

Pseudomonas 6 (Pseudomonas sp.)
inactive: [1] 0.901 | [2] 1.13 | [3] 1.09 | [4] 1.1 | [5] 0.937 | [6] 1.14 | [7] 0.948 | [8] 1.09 | [9] 1.12 | [10] 1.09 | [11] 0.974 | [12] 1.04 | [13] 1.05 | [15] 0.926 | [16] 0.884
active: [14] 0.0758

From the supplement of paper PMC12067926
